Calls of active or inactive are those of the source. Rule as the data show it, unless noted: active = inhibition above about 44%; inactive = the rest.
Key:
[1] = StAR promoter reporter inhibitors, counter-screen for LRH-1 inverse agonist project, cell-based, luminescence, high throughput (AID 651611; in the data active = inhibition above about 28%); conditions: StAR promoter luciferase reporter counterscreen, at 3.6 µM, stronger effect = higher value
[2] = target: Nuclear receptor subfamily 5 group A member 2 (Homo sapiens) (UniProt O00482); assay: NR5A2 activity suppression in reporter cells – cell-based, luminescence, confirmation (AID 651613; in the data active = inhibition above about 42%;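 also: HEK293T cells co-transfected with LRH-1 and StAR promoter luciferase reporter; 0% = vehicle wells and 100% = parental cells lacking receptor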); conditions: cell-based LRH-1 luciferase reporter, inverse agonism; at 3.6 µM; stronger effect = higher value
Sequence of Nuclear receptor subfamily 5 group A member 2 (Homo sapiens) (O00482 whole entry, looked up): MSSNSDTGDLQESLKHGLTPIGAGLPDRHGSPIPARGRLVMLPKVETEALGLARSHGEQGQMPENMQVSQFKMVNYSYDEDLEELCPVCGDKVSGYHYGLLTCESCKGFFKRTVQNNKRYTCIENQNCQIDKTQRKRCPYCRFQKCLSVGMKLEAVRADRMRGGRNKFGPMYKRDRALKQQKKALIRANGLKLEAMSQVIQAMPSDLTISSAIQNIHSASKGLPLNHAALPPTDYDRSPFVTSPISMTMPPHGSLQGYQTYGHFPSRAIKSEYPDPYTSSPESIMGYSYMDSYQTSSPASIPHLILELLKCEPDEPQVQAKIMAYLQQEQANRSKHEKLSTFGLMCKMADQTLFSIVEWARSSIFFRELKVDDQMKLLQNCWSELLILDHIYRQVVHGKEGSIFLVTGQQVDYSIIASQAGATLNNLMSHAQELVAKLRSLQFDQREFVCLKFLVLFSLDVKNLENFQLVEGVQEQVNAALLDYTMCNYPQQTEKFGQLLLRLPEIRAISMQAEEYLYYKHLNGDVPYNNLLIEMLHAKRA

[3] = target: Steroidogenic factor 1 (Homo sapiens) (UniProt Q13285); assay: inverse agonism at SF1 nuclear receptor – cell-based, luminescence, high throughput, counter-screen for LRH-1 inverse agonist project (AID 651614); conditions: cell-based SF1 luciferase reporter, at 3.6 µM, stronger effect = higher value;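 also: cells cotransfected with StAR promoter reporter and SF1 expression vector; 0% = vehicle on cells with receptor and 100% = vehicle on cells lacking receptor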
Sequence of Steroidogenic factor 1 (Homo sapiens) (Q13285 whole entry, looked up, the tested form may be a part): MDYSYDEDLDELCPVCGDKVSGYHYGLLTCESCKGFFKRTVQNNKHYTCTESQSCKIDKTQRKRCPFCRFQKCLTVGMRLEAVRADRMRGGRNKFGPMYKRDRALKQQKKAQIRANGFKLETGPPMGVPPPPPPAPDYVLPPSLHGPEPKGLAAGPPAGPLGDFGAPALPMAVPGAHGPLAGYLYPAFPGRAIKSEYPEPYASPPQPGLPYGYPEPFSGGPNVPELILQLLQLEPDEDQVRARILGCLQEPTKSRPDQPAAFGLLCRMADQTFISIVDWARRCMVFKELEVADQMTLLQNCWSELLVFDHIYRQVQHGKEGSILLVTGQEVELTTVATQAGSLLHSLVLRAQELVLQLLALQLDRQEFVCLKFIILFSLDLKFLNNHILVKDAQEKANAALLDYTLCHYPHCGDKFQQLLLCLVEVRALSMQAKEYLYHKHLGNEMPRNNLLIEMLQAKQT

[4] = compounds suppressing VP16-driven luciferase signal – cell-based, luminescence, high throughput, counter-screen for LRH-1 inverse agonist project (AID 651615; in the data active = inhibition above about 33%); conditions: Gal4-VP16 luciferase reporter cells, at 3.6 µM, stronger effect = higher value

Compound | inhibition [1] | inhibition [2] | inhibition [3] | inhibition [4]
NNC(=O)C(Cc1ccc(O)cc1)N1Cc2ccccc2C1=O (configuration not stated) | -1.94% (inactive) | 20.6% (inactive) | 29.4% (inactive) | 1.55% (inactive)
CCCc1cc(=O)oc2cc(C)cc(OCC(=O)NC3CC3)c12 | 2.08% (inactive) | 59.5% (active) | 62.1% (active) | -6.08% (inactive)
CS(=O)(=O)N1CCc2cc(-c3csc(NC(=O)Cc4cccs4)n3)ccc21 | 12.6% (inactive) | 53.8% (active) | 39.9% (inactive) | 42.8% (active)
Cc1ccc(NC(=O)COC(=O)C(NS(=O)(=O)c2ccc(Cl)cc2)C(C)O)cc1C (configuration not stated) | 2.25% (inactive) | 61.8% (active) | 43.2% (active) | -7.53% (inactive)
O=C(CSC1=NCCS1)N1CCN(c2ccc(Cl)cc2)CC1 | 8.14% (inactive) | 56.3% (active) | 53.3% (active) | 18.2% (inactive)
CC(=O)Oc1ccc(N(C(C)=O)S(=O)(=O)c2ccccc2)c2ccccc12 | 13% (inactive) | 31.6% (inactive) | 34.9% (inactive) | -3.17% (inactive)
Cc1ccc(/C=C2\SC(=S)N(c3c(C)n(C)n(-c4ccccc4)c3=O)C2=O)cc1 | 9.85% (inactive) | 55.7% (active) | 45.5% (active) | -2.06% (inactive)
Cc1cc(C)c2c(=O)[nH]c(SCC(=O)Nc3ccc(Br)cc3)nc2n1 | 9.16% (inactive) | 47.8% (active) | 30.6% (inactive) | -6.94% (inactive)
O=C1CCCN2N=C(SCC(=O)Nc3ccc(Br)cc3)SC2=N1 | -4.32% (inactive) | 49.1% (active) | 48.8% (active) | -7.91% (inactive)
C/C(=N\N=C(N)N)c1cc(Cl)ccc1Cl | 26.9% (inactive) | 102% (active) | 30.1% (inactive) | 75.8% (active)
COc1ccccc1Cc1c(-c2ccc(OC)c(OC)c2)nc2c3ccccc3ccn12 | 8.86% (inactive) | 40.2% (inactive) | 32% (inactive) | -1.36% (inactive)
Cc1ccc(NC(=O)CNNC(=O)c2cccc([N+](=O)[O-])c2)cc1[N+](=O)[O-] | 2.1% (inactive) | 34.6% (inactive) | 31.3% (inactive) | -5.02% (inactive)
O=C(COC(=O)Cn1[nH]c(=O)c2ccccc2c1=O)NNC(=O)c1ccc(Br)cc1 | 27.8% (active) | 32.1% (inactive) | 35.8% (inactive) | -7.59% (inactive)
COc1cccc(C=Nc2ccc3c(c2)OCCO3)c1O | -5.52% (inactive) | -12% (inactive) | -7.99% (inactive) | -25.9% (inactive)
CCCCCc1ccc(OCCCC[n+]2ccc(C)cc2)c(CCCCC)c1 | 21.4% (inactive) | 42.3% (active) | 45.7% (active) | 45.6% (active)
CCOc1ccc(NC(=O)CSc2nnc(CNC(=O)c3cccs3)o2)cc1 | 20% (inactive) | 60.3% (active) | 59.6% (active) | -0.65% (inactive)
COc1ccc(OC)c(CCNC(=O)Cn2nc(C)c3c(C)n(-c4ccc(C)cc4)nc3c2=O)c1 | 38.8% (active) | 68% (active) | 63.8% (active) | 52% (active)
CC(=O)c1ccc(-c2c(C)cc3oc(=O)cc(-c4ccccc4)c3c2C)cc1 | -6.71% (inactive) | 57% (active) | 52.6% (active) | -3.38% (inactive)
CN(C)CCNC(=O)c1cccc2nc3cccc(F)c3nc12 | 63.9% (active) | 81.5% (active) | 72.1% (active) | 55% (active)
S=C(NCc1ccc(Cl)cc1)Nc1ccncc1 | 24.2% (inactive) | 80.9% (active) | 72.8% (active) | 35.1% (active)
O=C(Cn1ncc2c([nH]c3ccccc32)c1=O)Nc1ccc(CN2CCCCC2)cc1 | 5.26% (inactive) | 60.9% (active) | 62.4% (active) | -4.27% (inactive)
O=C(COc1ccc2c3c(c(=O)oc2c1)CCCC3)NCc1ccccn1 | 2.43% (inactive) | 57.6% (active) | 56.7% (active) | -9.09% (inactive)
Cc1ccc(S(=O)(=O)Oc2ccccc2/C=N/NC(N)=S)cc1 | 42.5% (active) | 70.6% (active) | 66.8% (active) | 47.2% (active)
c1ccc(-c2nc(N3CCCCCC3)c3ccccc3n2)nc1 | 24.7% (inactive) | 63.5% (active) | 74.8% (active) | 39.3% (active)
CC(=O)Nc1ccc(-c2ccnc3c2CC(C(=O)NCc2ccco2)O3)cc1 (configuration not stated) | 48.1% (active) | 42.6% (active) | 44.6% (active) | 24.2% (inactive)
Cn1c(=O)oc2cc(NC(=O)CCl)ccc21 | 51.8% (active) | 61.6% (active) | 71.3% (active) | -65.2% (inactive)
COc1cccc(NC(=O)c2oc3ccccc3c2NC(=O)C2CC2)c1 | -5.29% (inactive) | 50.6% (active) | 47.1% (active) | -8.83% (inactive)

Compound | inhibition [1] | inhibition [2] | inhibition [3] | inhibition [4]
C=CCNc1nc2c(c(=O)n(C)c(=O)n2C)n1CCCCCC | 28.9% (active) | 73% (active) | 54.9% (active) | 47.2% (active)
CCOc1ccc(CCNC(=O)COC(=O)c2cc(=O)[nH]c3ccccc23)cc1OCC | 8.79% (inactive) | 53.2% (active) | 53.2% (active) | -8.43% (inactive)
CCc1c(C)nc(SCC(=O)Nc2ccc3c(c2)OCCO3)[nH]c1=O | 14.5% (inactive) | 63.7% (active) | 54.7% (active) | -6.83% (inactive)
CC(NC(=O)CCl)c1ccc(Cl)c(Cl)c1 (configuration not stated) | 32.8% (active) | 69.4% (active) | 67.3% (active) | -15.3% (inactive)
CCC(=O)Nc1ccc(NC(=O)CSc2nc3c(c(=O)n(C)c(=O)n3C)n2CC)cc1 | 34.6% (active) | 58.8% (active) | 58.3% (active) | -17.8% (inactive)
Cc1cc(N2CCN(c3nc4ccccc4s3)CC2)n2ncnc2n1 | 21.5% (inactive) | 52.4% (active) | 54.6% (active) | 50.3% (active)
O=C1CC(c2cccc([N+](=O)[O-])c2)c2ccc3ccccc3c2N1 (configuration not stated) | 11.8% (inactive) | 40.8% (inactive) | 39.5% (inactive) | 9.31% (inactive)
Cc1ccc(OCc2nnc(SCC(=O)Nc3ccc4c(c3)OCCO4)n2Cc2ccco2)cc1 | 6.71% (inactive) | 45.5% (active) | 41.2% (inactive) | 1.35% (inactive)
CO/N=C/C(=N\Nc1cc(OC)cc(OC)c1)C(=O)c1ccccc1 | 13.2% (inactive) | 63.4% (active) | 58.3% (active) | 0.16% (inactive)
ClCc1ncc(-c2ccc(Cl)cc2)o1 | 15.7% (inactive) | 70% (active) | 62.7% (active) | -28.8% (inactive)
C=CCn1c(SCC(=O)Nc2ccccc2C)nc(O)cc1=O | 9.34% (inactive) | 57.8% (active) | 52.2% (active) | -13.2% (inactive)
COCCn1c(C)cc(/C=C(\C#N)C(=O)OCC(=O)Nc2ccc(S(N)(=O)=O)cc2)c1C | 11.2% (inactive) | 52.6% (active) | 46.3% (active) | -8.79% (inactive)
CC(C)Oc1cccc(-c2cc(C(=O)NN3CCOCC3)c3ccccc3n2)c1 | 17.5% (inactive) | 40.7% (inactive) | 40.4% (inactive) | -17.7% (inactive)
O=C(COC(=O)CCN1C(=O)C2CC=CCC2C1=O)NCCc1ccccc1 (configuration not stated) | 11.9% (inactive) | 40.1% (inactive) | 44.8% (active) | 3.03% (inactive)
CCn1c(=S)sc2c(=O)n(CC(=O)Nc3ccc(OC)c(Cl)c3)c(C)nc21 | 6% (inactive) | 33.4% (inactive) | 24.9% (inactive) | 4.75% (inactive)
O=C(Nc1cccc(S(=O)(=O)Nc2ccc(Cl)cc2)c1)c1ccc(Cl)nc1 | 41.3% (active) | 65% (active) | 63.3% (active) | 56.9% (active)
COc1cccc(C(C)(O)c2nc(-c3ccc(S(C)(=O)=O)cc3)cs2)c1 (configuration not stated) | 7.7% (inactive) | 58.2% (active) | 62.1% (active) | 24% (inactive)
CCOc1ccc(NC(=O)CN2CCN(CC(=O)Nc3ccc(OC)cc3)CC2)cc1 | 9.49% (inactive) | 58.5% (active) | 56.2% (active) | 8.13% (inactive)
COc1ccccc1OCc1nnc(SCC(=O)Nc2ccc(N3CCOCC3)cc2)n1C | -2.38% (inactive) | 17.9% (inactive) | 29.6% (inactive) | -11.3% (inactive)
Cc1ccc(-c2nn3c(C)nnc3s2)cc1NC(=O)c1ccco1 | 7.12% (inactive) | 63.2% (active) | 60.7% (active) | -12.3% (inactive)
O=C(Cc1cccs1)N/N=C\c1ccc([N+](=O)[O-])s1 | 12.1% (inactive) | 64.9% (active) | 56.4% (active) | 12.6% (inactive)
O=C(Nc1ccc(N2CCN(Cc3ccccc3F)CC2)cc1)c1ccc([N+](=O)[O-])o1 | 28.7% (active) | 70.6% (active) | 73.9% (active) | 32.6% (active)
Nc1nc2ccccc2cc1C(=O)NCc1ccc(-c2ccccc2)cc1 | 24.6% (inactive) | 59.4% (active) | 58.6% (active) | 55.9% (active)
O=C(N/N=C/c1cc2c3c(c1O)CCCN3CCC2)c1ccccc1O | 83.4% (active) | 103% (active) | 87.2% (active) | 70.4% (active)
COc1ccc(NS(=O)(=O)c2ccc(OCC(=O)N3CCOCC3)cc2)cc1Cl | -8.5% (inactive) | 35.7% (inactive) | 34.3% (inactive) | 6.15% (inactive)
COc1ccc(NC(=O)CN2C(=O)NC(C)(c3ccc(C)cc3)C2=O)c([N+](=O)[O-])c1 (configuration not stated) | 9.06% (inactive) | 56.2% (active) | 55.1% (active) | -9.49% (inactive)

From PubChem BioAssay
